Laboratory results reported in PubChem BioAssay (NCATS).
Where “and” joins values, the source holds several entries; their conditions need not be identical. Identical values can stand only once. Results filed as inconclusive are left out. Calls of active or inactive are those of the source. Unless noted, calls come from the whole dose curve; as a rule, active = well fitted curve in the direction sought with a large enough effect; inconclusive = small, poorly fitted or top-dose-only effect, or another doubt; inactive = no such curve, though single readings can be large; an effect the other way counts as inactive or inconclusive.

Experiments:
[1] = Cell Viability - Jurkat (AID 426;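 active = dose-dependent loss of cell ATP signal giving a full or clear fitted curve, ranked by lower potency value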;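 note: potency is the fitted concentration of half-maximal effect; cells exposed to compound for 40 hours at 37 °C before ATP read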); conditions: qHTS
Outline: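 Luminescent ATP read-out (CellTiter-Glo, 20 min at room temperature) after 40 hr compound exposure at 37 °C of Jurkat E6-1 cells, 5000/well. Decreased ATP taken as cytotoxicity; AC50 from standard Hill equation.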

[2] = Cell Viability - HUV-EC-C (AID 542); conditions: HUV-EC-C endothelial cell viability, qHTS; series mostly up to 92.2 µM;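 note: cells exposed to compound for 40 hours; % is set by controls: 0 for no effect and ±100 for the full control effect; nearly all actives have a fitted effect of over 35% in size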
Outline: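 Luminescent ATP read-out (CellTiter-Glo, 20 min room temperature) after 40 hr compound treatment of HUV-EC-C cells at 37 °C. Concentration-response data fitted with the standard Hill equation to give AC50; tamoxifen and doxorubicin served as positive controls.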

[3] = Cellular Toxicity (caspase-3) Jurkat (AID 655); conditions: Jurkat caspase-3 activation, luminescence; caspase-3 activation: at 92.2 µM (top of the series), DMSO = 0%, tamoxifen = 100%;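 note: cells exposed to compound for 16 h at 37 °C before reading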
Outline: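 Luminescent Caspase-Glo 3/7 read-out (20 min, room temperature) after 16 h compound treatment at 37 C of 5000 Jurkat cells per well. AC50 derived by Hill-equation fitting, scaled between DMSO basal and 100 uM tamoxifen stimulation.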

[4] = MultiTox-Fluor Cytotoxicity Assay - LYMP1-001 - Dead Cells (AID 946); conditions: LYMP1-001 lymphoblastoid cells, dead-cell protease fluorescence; series mostly up to 92.2 µM;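 note: 0% = DMSO and 100% = tetraoctylammonium bromide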
Outline: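 LYMP1-001 lymphoblastoid cells (2500/well) treated 16 h at 37 C. Dead-cell protease cleavage of bis-AAF-R110 read at Ex/Em 485/520. Normalized to DMSO and 15 uM tetraoctylammonium bromide; AC50 from Hill fits.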

[5] = Cell Viability - LYMP1-002 - Assay at 16 hr (AID 948); conditions: LYMP1-002 lymphoblastoid cell viability; series mostly up to 92.2 µM;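 note: 0% = DMSO alone and full effect = 92 µM tetraoctylammonium bromide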
Outline: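 ATP luminescence (CellTiter-Glo) was measured after 16 hr compound exposure at 37 C of 2500 lymphoblastoid LYMP1-002 cells per well. Concentration-response curves were fitted with the Hill equation to give AC50.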

[6] = MultiTox-Fluor Cytotoxicity Assay - LYMP1-003 - Dead Cells (AID 961); conditions: LYMP1-003 lymphoblastoid cells, dead-cell protease fluorescence; series mostly up to 92.2 µM;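 note: 0% = DMSO and 100% = tetraoctylammonium bromide; nearly all actives have a fitted effect of over 70% in size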
Outline: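 LYMP1-003 human lymphoblastoid cells (2500/well) exposed to compound 16 h at 37 C in complete medium; dead-cell protease read with bis-AAF-R110 fluorescence (Ex/Em 485/520) after 60 min at room temperature. Normalized to DMSO and 15 uM tetraoctylammonium bromide; AC50 from Hill fit.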

[7] = Cell Viability - LYMP2-003 (AID 965); conditions: LYMP2-003 lymphoblastoid cell viability; series mostly up to 92.2 µM;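 note: cells exposed to compounds for 24 h before reading; 0% = DMSO only and full effect = 92 µM tetraoctylammonium bromide; nearly all actives have a fitted effect of over 50% in size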
Outline: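 CellTiter-Glo luminescence quantified ATP loss after 24 h compound treatment of LYMP2-003 lymphoblastoid cells at 37 C. Titration series were fitted with the standard Hill equation to give AC50.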

[8] = Cell Viability - LYMP2-005 (AID 967); conditions: LYMP2-005 lymphoblastoid cell viability; series mostly up to 92.2 µM;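 note: plate controls were DMSO only for no effect and 92 µM tetraoctylammonium bromide control for full effect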
Outline: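 LYMP2-005 human lymphoblastoid cells (2500/well) were treated with compounds for 24 h at 37 C. Intracellular ATP was then measured by CellTiter-Glo luminescence after 30 min at room temperature. AC50 values came from Hill-equation fits of qHTS concentration-response data.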

[9] = Cell Viability - LYMP2-011 (AID 969); conditions: LYMP2-011 lymphoblastoid cells viability; series mostly up to 92.2 µM;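 note: cells exposed to compound for 24 hours; 0% = DMSO only and full inhibition = 92 µM tetraoctylammonium bromide; nearly all actives have a fitted effect of over 60% in size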
Outline: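 Luminescent ATP read-out (CellTiter-Glo, 30 min RT) after 24 hr compound exposure at 37 C in human lymphoblastoid cells, 2500 cells/well. Decreasing ATP indicates cytotoxicity; AC50 from standard Hill fit.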

[10] = Cell Viability - LYMP2-013 (AID 970); conditions: LYMP2-013 lymphoblastoid cells viability; series mostly up to 92.2 µM;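 note: 0% = DMSO only and full inhibition = tetraoctylammonium bromide control; nearly all actives have a fitted effect of over 55% in size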
Outline: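 CellTiter-Glo luminescence (cellular ATP) read after 30 min at RT. Cells: human lymphoblastoid line, 2500/well, 24 hr compound exposure at 37 C. Tetraoctylammonium bromide positive control; AC50 via standard Hill fit of qHTS titrations.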

[11] = Cell Viability - LYMP2-008 (AID 980); conditions: LYMP2-008 lymphoblastoid cell viability, qHTS; series mostly up to 92.2 µM; note: % is set by controls: 0 for no effect and ±100 for the full control effect; nearly all actives have a fitted effect of over 60% in size
Outline: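 Luminescent ATP read-out (CellTiter-Glo, 30 min RT) after 24 hr compound exposure at 37 C of human lymphoblastoid cells in complete medium. Decrease in ATP taken as cytotoxicity; AC50 derived by standard Hill fit of qHTS concentration-response data.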

[12] = Cell Viability - LYMP2-024 (AID 988); conditions: LYMP2-024 lymphoblastoid cell viability; series mostly up to 92.2 µM;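 note: plate controls were DMSO only for no effect and 92 µM tetraoctylammonium bromide for full effect; nearly all actives have a fitted effect of over 60% in size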
Outline: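 ATP-based luminescence (CellTiter-Glo, 30 min RT) after 24 h compound exposure at 37 C of 2500 lymphoblastoid cells/well; decrease in ATP taken as cytotoxicity. qHTS concentration-response fitted to standard Hill equation for AC50.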

[13] = Cell Viability - LYMP2-026 (AID 989); conditions: LYMP2-026 lymphoblastoid cell viability, qHTS; series mostly up to 92.2 µM; note: % is set by controls: 0 for no effect and ±100 for the full control effect; nearly all actives have a fitted effect of over 50% in size
Outline: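 qHTS cytotoxicity: 2500 cells/well, 5 hr 37 C, compound 24 hr 37 C, CellTiter-Glo 30 min RT, luminescence. Tetraoctylammonium bromide positive control. AC50 via standard Hill fit.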

[14] = biological target: Tumor necrosis factor (Homo sapiens) (UniProt P01375); assay: qHTS assay to identify small molecules that stimulate Tumor Necrosis Factor-alpha (TNF-alpha) secretion (AID 651757; active = well fitted curve in the direction sought with a large enough effect in the signal ratio; the % refers to the signal ratio; note: 0% is about no effect); conditions: Human cells, HTRF 665/615 ratio; series mostly up to 92.2 µM
Sequence of Tumor necrosis factor (Homo sapiens) (P01375 whole entry, looked up): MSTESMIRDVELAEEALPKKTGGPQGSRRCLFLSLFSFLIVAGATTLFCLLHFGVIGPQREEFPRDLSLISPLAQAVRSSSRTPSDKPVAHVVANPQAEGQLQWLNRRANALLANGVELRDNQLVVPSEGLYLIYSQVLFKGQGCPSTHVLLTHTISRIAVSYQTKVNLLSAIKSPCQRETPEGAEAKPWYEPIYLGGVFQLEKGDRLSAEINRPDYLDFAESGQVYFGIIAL
Outline: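 THP-1 cells, 3000/well; compound 17 hrs, 37 C; add cryptate/XL665 anti-TNF-alpha antibody pair; 3 hr RT; TR-FRET (HTRF) read of secreted TNF-alpha. Quantitative HTS format.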

[15] = qHTS assay for small molecule agonists of the antioxidant response element (ARE) signaling pathway measured by Nrf2-dependant transcriptional activity (AID 720636; active = well fitted curve in the direction sought with a large enough effect in the repeat runs; an effect the other way counts as inactive or inconclusive;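 note: HepG2 cells with an ARE-driven luciferase reporter; % of control where 0% means no effect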); conditions: ARE-luc HepG2, Nrf2 luciferase reporter, 16 h; series mostly up to 92.4 µM
Outline: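 In HepG2 cells engineered with an Nrf2-responsive luciferase gene, ARE induction was quantified as luminescence after 16 hr compound treatment at 37 C.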

[16] = biological target: Nuclear receptor subfamily 1 group I member 2 (Rattus norvegicus) (UniProt Q9R1A7); assay: qHTS assay for small molecule activators of the rat pregnane X receptor (rPXR) signaling pathway (AID 651751; call rule not given here; note: 0% is about no effect); conditions: rPXR reporter cells, luciferase (One-Glo), 24 h
Sequence of Nuclear receptor subfamily 1 group I member 2 (Rattus norvegicus) (Q9R1A7 whole entry, looked up): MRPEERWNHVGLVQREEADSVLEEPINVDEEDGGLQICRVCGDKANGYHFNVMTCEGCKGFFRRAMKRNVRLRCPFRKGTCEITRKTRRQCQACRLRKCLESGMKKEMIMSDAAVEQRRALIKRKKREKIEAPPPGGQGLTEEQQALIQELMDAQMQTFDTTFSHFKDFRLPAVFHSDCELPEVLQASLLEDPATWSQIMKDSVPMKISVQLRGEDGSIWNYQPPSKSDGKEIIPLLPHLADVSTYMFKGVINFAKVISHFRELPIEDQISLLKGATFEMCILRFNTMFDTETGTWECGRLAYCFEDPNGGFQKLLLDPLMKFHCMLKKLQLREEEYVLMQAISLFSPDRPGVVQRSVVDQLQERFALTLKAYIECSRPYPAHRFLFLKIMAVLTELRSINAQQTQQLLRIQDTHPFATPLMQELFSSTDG

[17] = MultiTox-Fluor Cytotoxicity Assay - LYMP1-001 - Live Cells (AID 947); conditions: LYMP1-001 lymphoblastoid cells, live-cell protease fluorescence viability; series mostly up to 92.2 µM;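 note: 0% = DMSO only and full inhibition = tetraoctylammonium bromide control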
[18] = Cell Viability - LYMP2-002 (AID 977); conditions: LYMP2-002 lymphoblastoid cell viability, qHTS; series mostly up to 92.2 µM;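 note: plate controls were DMSO only for no effect and 92 µM tetraoctylammonium bromide for full effect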
Outline: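 In this qHTS viability screen, 2500 human lymphoblastoid cells per well receive compound for 24 hr at 37 C, and luciferase-based ATP luminescence gives the viability signal. Tetraoctylammonium bromide serves as positive control.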

[19] = qHTS assay for small molecule activators of the human pregnane X receptor (PXR) signaling pathway (AID 720659; call rule not given here; note: 0% is about no effect); conditions: DPX-2 HepG2 CYP3A4-luciferase, 24 h; series mostly up to 92.3 µM
[20] = Cell Viability - LYMP2-009 (AID 968); conditions: LYMP2-009 lymphoblastoid cell viability; series mostly up to 92.2 µM;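 note: 0% = DMSO alone and the full-kill end = tetraoctylammonium bromide at 92 µM; nearly all actives have a fitted effect of over 55% in size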

CCOP(=S)(OCC)SCCSCC
inactive: Potency [1] > 92 µM | Potency [2] | caspase-3 activation [3] -2.31% | outcome [4] | outcome [5] | Potency [6] | Potency [7] | Potency [8] | Potency [9] | Potency [10] | Potency [11] | Potency [12] | Potency [13] | outcome [14] | Potency [15] | max response [16] 1.52% and -3.09%

O=[N+]([O-])CCO
inactive: Potency [1] > 92 µM | Potency [2] | caspase-3 activation [3] -0.445% | outcome [4] | outcome [17] | outcome [5] | Potency [6] | Potency [7] | Potency [10] | Potency [18] | Potency [11] | Potency [12] | Potency [13] | outcome [14] | Potency [15] | max response [16] 2.92% | outcome [19]

CCNCC
inactive: Potency [1] > 92 µM | Potency [2] | outcome [4] | outcome [17] | outcome [5] | Potency [6] | Potency [7] | Potency [8] | Potency [20] | Potency [9] | Potency [10] | Potency [18] | Potency [11] | Potency [12] | Potency [13] | outcome [14] | Potency [15] | max response [16] 0.38% | outcome [19]

CC(Cl)CCl (stereo not given)
inactive: Potency [1] > 92 µM | Potency [2] | caspase-3 activation [3] 0.191% | outcome [4] | outcome [17] | outcome [5] | Potency [7] | Potency [8] | Potency [20] | Potency [9] | Potency [18] | Potency [12] | Potency [13] | outcome [14] | Potency [15] | max response [16] 3.07% | outcome [19]

ClCc1ccccn1
inactive: Potency [1] > 92 µM | Potency [2] | caspase-3 activation [3] 1.38% | outcome [4] | Potency [6] | Potency [7] | Potency [20] | Potency [9] | Potency [10] | Potency [11] | Potency [13] | outcome [14] | Potency [15] | max response [16] 2.99% and 8.15% | outcome [19]

[O-][Cl+2]([O-])O
inactive: Potency [1] > 92 µM | Potency [2] | caspase-3 activation [3] -0.446% | outcome [4] | outcome [5] | Potency [7] | Potency [8] | Potency [20] | Potency [10] | Potency [12] | Potency [13] | outcome [14] | Potency [15] | max response [16] 2.81% | outcome [19]

CCOP(=O)(OCC)OCC
inactive: Potency [1] > 92 µM | Potency [2] | caspase-3 activation [3] -0.738% | outcome [4] | outcome [17] | outcome [5] | Potency [6] | Potency [7] | Potency [8] | Potency [9] | Potency [11] | Potency [12] | outcome [14] | Potency [15] | max response [16] 0.98% and -0.959% | outcome [19]

Cl/C=C\Cl
inactive: Potency [1] > 92 µM | Potency [2] | outcome [4] | outcome [17] | outcome [5] | Potency [7] | Potency [8] | Potency [20] | Potency [9] | Potency [10] | Potency [18] | Potency [11] | Potency [12] | Potency [13] | outcome [14] | max response [16] 3.59% | outcome [19]

CCCCCOC(=O)c1ccccc1C(=O)OCCCCC
inactive: Potency [1] > 92 µM | Potency [2] | caspase-3 activation [3] 0.132% | outcome [4] | outcome [5] | Potency [6] | Potency [7] | Potency [8] | Potency [9] | Potency [10] | Potency [18] | Potency [11] | Potency [12] | Potency [13] | outcome [14] | Potency [15] | max response [16] 4.64% and 1.43% | outcome [19]

ClCCBr
inactive: Potency [1] > 92 µM | caspase-3 activation [3] 0.239% | outcome [4] | outcome [17] | outcome [5] | Potency [7] | Potency [8] | Potency [20] | Potency [9] | Potency [10] | Potency [12] | Potency [13] | outcome [14] | Potency [15] | max response [16] -0.231% | outcome [19]

C=COC(C)=O
inactive: Potency [1] > 92 µM | Potency [2] | caspase-3 activation [3] 1.08% | outcome [4] | outcome [5] | Potency [6] | Potency [7] | Potency [8] | Potency [20] | Potency [18] | Potency [11] | Potency [12] | Potency [13] | outcome [14] | max response [16] 2.31% | outcome [19]

CCOS(C)(=O)=O
inactive: Potency [1] > 92 µM | Potency [2] | caspase-3 activation [3] 0.622% | outcome [4] | outcome [17] | outcome [5] | Potency [6] | Potency [7] | Potency [8] | Potency [20] | Potency [9] | Potency [10] | Potency [18] | Potency [11] | outcome [14] | Potency [15] | max response [16] 1.86% | outcome [19]

c1ccc(NNc2ccccc2)cc1
inactive: Potency [1] > 92 µM | Potency [2] | caspase-3 activation [3] 0.504% | outcome [4] | outcome [17] | Potency [6] | Potency [7] | Potency [8] | Potency [9] | Potency [10] | Potency [18] | Potency [11] | Potency [12] | Potency [13] | outcome [14] | Potency [15] | max response [16] 12.1% and 2.7% | outcome [19]

O=[N+]([O-])c1ccccc1O
inactive: Potency [1] > 92 µM | caspase-3 activation [3] 1.37% | outcome [4] | outcome [17] | outcome [5] | Potency [6] | Potency [7] | Potency [8] | Potency [20] | Potency [9] | Potency [10] | Potency [18] | Potency [11] | Potency [13] | outcome [14] | Potency [15] | max response [16] 0.314% | outcome [19]

Nc1cc(Cl)cc(Cl)c1
inactive: Potency [1] > 92 µM | Potency [2] | caspase-3 activation [3] -0.381% | outcome [4] | outcome [17] | Potency [6] | Potency [7] | Potency [20] | Potency [18] | Potency [12] | Potency [13] | outcome [14] | max response [16] -0.532% | outcome [19]
